Assay results taken from PubChem BioAssay AID1332 (Southern Research Institute, 2008).
Converted amounts (≈) assume the structure as drawn. Screen size: about 1,100 compounds; about 170 (15%) were called active. How the calls were made is not given here. A selection follows.

Assay: Confirmatory growth inhibition assay, mycobacterium tuberculosis h37rv, with cytotoxicity (AID 1332);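 on CC50: Vero cells exposed to compounds for 72 hours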;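 on IC50: bacteria incubated 7 days before adding Alamar blue readout reagent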
Settings: M. tuberculosis H37Rv growth inhibition; CC50: measured here: Vero cell cytotoxicity; IC50: measured here: IC50 H37Rv replicates

SMILES | IC50 [µg/mL] | outcome | CC50 [µg/mL]
COc1ncnc(NS(=O)(=O)c2ccc(N)cc2)c1OC | > 20 | inactive | –
CC1=C(C(=O)O)N2C(=O)[C@@H](NC(=O)[C@H](N)c3ccc(O)cc3)[C@H]2SC1 | > 20 | inactive | –
CN[C@H](CC(C)C)C(=O)N[C@H]1C(=O)N[C@@H](CC(N)=O)C(=O)N[C@H]2C(=O)N[C@H]3C(=O)N[C@H](C(=O)N[C@H](C(=O)O)c4cc(O)cc(O)c4-c4cc3ccc4O)[C@H](O)c3ccc(c(Cl)c3)Oc3cc2cc(c3O[C@@H]2OC(CO)[C@@H](O)[C@H](O)[C@H]2O[C@H]2C[C@](C)(N)[C@H](O)[C@H](C)O2)Oc2ccc(cc2Cl)[C@H]1O (some centres not stated) | 1.06 (≈ 0.732 µM) | active | –
C[C@H](NCCc1ccc(O)cc1)[C@H](O)c1ccc(O)cc1 | > 20 | inactive | –
Cc1n[nH]c(=O)[nH]c1=O | > 20 | inactive | –
CC(C)(C)C(=O)OCOC(=O)[C@@H]1N2C(=O)[C@@H](NC(=O)[C@H](N)c3ccccc3)[C@H]2SC1(C)C | > 20 | inactive | –
C[N+]1(C)C[C@@H](O)C[C@H]1C(=O)[O-] | > 20 | inactive | –
NC(N)=NCC1COC2(CCCCC2)O1 (configuration not stated) | > 20 | inactive | –
O=C1N=C(O)CN1/N=C/c1ccc(-c2ccc([N+](=O)[O-])cc2)o1 | > 20 | inactive | –
Cn1cc[nH]c1=S | > 20 | inactive | –
CN1C(CC(O)c2ccccc2)CCCC1CC(O)c1ccccc1 (configuration not stated) | > 20 | inactive | –
Cc1cccc(N(C)C(=S)Oc2ccc3ccccc3c2)c1 | > 20 | inactive | –
CCCc1ncc(C[n+]2ccccc2C)c(N)n1 | > 20 | inactive | –
COc1cc(NS(=O)(=O)c2ccc(N)cc2)nc(OC)n1 | 12.6 (≈ 40.7 µM) | active | –
CCC[C@@H]1C[C@@H](C(=O)N[C@@H](C2O[C@H](SC)[C@H](O)[C@@H](O)[C@H]2O)[C@H](C)Cl)N(C)C1 (some centres not stated) | 0.395 (≈ 0.929 µM) | active | –
CCCCOc1cc(C(=O)NCCN(CC)CC)c2ccccc2n1 | > 20 | inactive | –
CC(=O)Oc1ccccc1C(=O)Oc1ccccc1C(=O)O | > 20 | inactive | –
COc1ccc([C@@H]2CC(=O)c3c(O)cc(O)cc3O2)cc1O | > 20 | inactive | –
COc1cc(N)c(Cl)cc1C(=O)N[C@H]1CCN(CCCOc2ccc(F)cc2)C[C@H]1OC | 9.3 (≈ 20 µM) | active | –
CN1C[C@H](C(=O)N[C@]2(C)O[C@@]3(O)[C@@H]4CCCN4C(=O)[C@H](Cc4ccccc4)N3C2=O)CC2c3cccc4[nH]cc(c34)C[C@H]21 (some centres not stated) | > 20 | inactive | –
Nc1ccc(S(=O)(=O)c2ccc(N)cc2)cc1 | 9.09 (≈ 36.6 µM) | active | –
NC[C@@H]1O[C@H](O[C@H]2[C@@H](O)[C@H](O[C@@H]3[C@@H](O)[C@H](N)C[C@H](N)[C@H]3O[C@H]3O[C@H](CN)[C@@H](O)[C@H](O)[C@H]3N)O[C@@H]2CO)[C@H](N)[C@@H](O)[C@@H]1O | > 20 | inactive | –
COc1cc(/C=C/C(=O)N2CCC=CC2=O)cc(OC)c1OC | 11.4 (≈ 36.1 µM) | active | 1.53 (≈ 4.82 µM)
CN1CCc2c(c3ccccc3n2Cc2ccccc2)C1 | > 20 | inactive | –
O=C(O)CCC(=O)Nc1ccc(S(=O)(=O)Nc2nccs2)cc1 | > 20 | inactive | –
CC(C)(C)CC(C)(C)c1ccc(OCOCCOCCO)c(Cc2cc(C(C)(C)CC(C)(C)C)cc(Cc3cc(C(C)(C)CC(C)(C)C)ccc3OCOCCOCCO)c2OCOCCOCCO)c1 | > 20 | inactive | –

SMILES | IC50 [µg/mL] | outcome | CC50 [µg/mL]
CN(C)CCn1nnnc1SCC1=C(C(=O)O)N2C(=O)[C@@H](NC(=O)Cc3csc(N)n3)[C@H]2SC1 | > 20 | inactive | –
C[C@H](N)[C@H](O)c1cccc(O)c1 | > 20 | inactive | –
CCC(=O)OC1(C(=O)CCl)[C@@H](C)C[C@H]2[C@@H]3CCC4=CC(=O)C=C[C@]4(C)[C@@]3(F)[C@@H](O)C[C@@]21C (some centres not stated) | > 20 | inactive | –
CN1CCCCC1CCN1c2ccccc2Sc2ccc(S(C)=O)cc21 (configuration not stated) | > 20 | inactive | –
CCCNC(C)C(=O)Nc1c(C)csc1C(=O)OC (configuration not stated) | > 20 | inactive | –
Cc1onc(-c2ccccc2Cl)c1C(=O)N[C@@H]1C(=O)N2[C@@H]1SC(C)(C)[C@@H]2C(=O)O | > 20 | inactive | –
CCC(c1ccc(O)cc1)C(CC)c1ccc(O)cc1 (configuration not stated) | > 20 | inactive | –
CCN1CCC[C@H]1CNC(=O)c1c(OC)ccc(Br)c1OC | > 20 | inactive | –
CC(C)NC[C@@H](O)COc1cccc2ccccc12 | > 20 | inactive | –
CCCc1cc(=O)[nH]c(=S)[nH]1 | > 20 | inactive | –
C[n+]1cccc(C(=O)[O-])c1 | > 20 | inactive | –
CNCCCC1c2ccccc2C=Cc2ccccc21 | 17.4 (≈ 66 µM) | active | > 6
CNCC(O)C(O)C(O)C(O)CO (configuration not stated) | > 20 | inactive | –
CO[C@H]1C=C2CCN(C)[C@H]2C2c3cc4c(cc3C(=O)O[C@@H]21)OCO4 (some centres not stated) | > 20 | inactive | –
NCc1ccccc1CC(=O)N[C@@H]1C(=O)N2C(C(=O)O)=C(CSc3nnnn3CC(=O)O)CS[C@H]12 | 13.8 (≈ 26.6 µM) | active | –
CN1CCC(=C2c3ccccc3CC(=O)c3sccc32)CC1 | > 20 | inactive | –
Cc1c(N)c(=O)n(-c2ccccc2)n1C | > 20 | inactive | –
CCOC(=O)[C@H](CCc1ccccc1)N[C@@H](C)C(=O)N1CCC[C@H]1C(=O)O | > 20 | inactive | –
Cn1c(-c2ccc3c(c2)OCO3)cc(=O)c2ccccc21 | > 20 | inactive | –
O=C(O)C1(O)C[C@H](O)C(O)[C@@H](O)C1 (some centres not stated) | > 20 | inactive | –
C#C[C@]1(OC(C)=O)CC[C@H]2[C@@H]3CCC4=C[C@@H](OC(C)=O)CC[C@@H]4[C@H]3CC[C@@]21C | > 20 | inactive | –
CC[C@@H](C(=O)[C@@H](C)[C@@H](O)[C@H](C)CCc1ccc(C)c(O)c1C(=O)O)[C@H]1O[C@](CC)([C@H]2CC[C@](O)(CC)[C@H](C)O2)C[C@@H]1C | 6.19 (≈ 10.5 µM) | active | > 6
CCC[C@@H]1C[C@@H](C(=O)N[C@@H]([C@H]2O[C@H](SC)[C@H](O)[C@@H](O)[C@@H]2O)[C@@H](C)O)N(C)C1 | 11.6 (≈ 28.5 µM) | active | –
CC1CS(=O)(=O)CCN1N=Cc1ccc([N+](=O)[O-])o1 (configuration not stated) | 2.74 (≈ 9.55 µM) | active | –
CO[C@H]1C[C@H](O[C@H]2[C@H](C)[C@@H](O[C@@H]3O[C@H](C)C[C@H](N(C)C)[C@H]3O)[C@@H](C)C[C@@]3(CO3)C(=O)[C@H](C)[C@@H](O)[C@@H](C)[C@@H](C)OC(=O)[C@@H]2C)O[C@@H](C)[C@@H]1O | > 20 | inactive | –
COC(=O)[C@H]1[C@H]2C[C@H]3c4[nH]c5ccccc5c4CCN3C[C@@H]2CC[C@@H]1O | > 20 | inactive | –
